# S-ASM inh: blocks human secretory acid sphingomyelinase; Potency, µM (highest dose often 57.5 µM), most hits filed as inhibitors; 0.006% of 340,000 active; P17405; placental ASM, HMU-PC fluorogenic substrate, 60 min
# Target sequence (P17405 47-631 limits assumed): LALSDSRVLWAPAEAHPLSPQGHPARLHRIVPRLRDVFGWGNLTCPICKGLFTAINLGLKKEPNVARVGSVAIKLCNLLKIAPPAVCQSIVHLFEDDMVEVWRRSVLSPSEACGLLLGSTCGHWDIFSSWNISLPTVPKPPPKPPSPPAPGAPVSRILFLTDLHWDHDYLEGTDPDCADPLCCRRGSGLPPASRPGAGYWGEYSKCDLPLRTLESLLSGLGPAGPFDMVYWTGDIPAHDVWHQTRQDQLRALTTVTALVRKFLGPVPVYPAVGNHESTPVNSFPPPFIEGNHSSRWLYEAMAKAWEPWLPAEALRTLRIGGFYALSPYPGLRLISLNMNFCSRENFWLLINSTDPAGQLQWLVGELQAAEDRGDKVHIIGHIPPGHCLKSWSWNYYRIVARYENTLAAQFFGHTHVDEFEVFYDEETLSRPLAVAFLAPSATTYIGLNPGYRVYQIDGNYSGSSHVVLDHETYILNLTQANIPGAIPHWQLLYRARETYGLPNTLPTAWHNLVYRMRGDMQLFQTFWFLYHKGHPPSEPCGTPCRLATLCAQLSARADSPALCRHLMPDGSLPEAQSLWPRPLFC
#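 Human placenta-derived ASM enzyme was preincubated with compound for 10 minutes at room temperature, then given fluorogenic substrate HMU-PC0 (9 uM final) for 60 minutes at 37 °C; a pH 10 stop preceded fluorescence reading at Ex 386/Em 447 nm.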
# IL-1B inflam inh: inhibitors of inflammasome signaling (IL-1 beta secretion); THP-1 LPS/ATP IL-1B secretion, AlphaLISA, 16 h; hits give low values; 4.7% of 360,000 active; activity change, % at 57.5 µM; AID 743279; in the data active means activity change below about -50%; inconclusive means mostly about -30% to -49%
#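 Secreted IL-1B measured by AlphaLISA bead assay after 16 h compound exposure of THP-1 cells; compounds (final up to 57.5 uM) added 1 h before LPS (250 ng/mL) and ATP (1.25 mM) stimulation; lower signal means less secretion.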
# HepG2 tox: kills HepG2 cells in TGF-b inhibitor counter-screen; AID 588856; HepG2 CAGA-GFP viability, ATP luminescence, 18 h; 0.76% of 410,000 active; Potency, µM (highest dose often 46.1 µM), actives largely listed as cytotoxic
#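 HepG2 CAGA-GFP cells (1000/well, DMEM with 1% FBS) received compound, then TGF-beta at 500 pg/mL final, and were incubated 18 hours at 37 degrees C. Viability was read by CellTiter-Glo luminescence. Media-only wells were set as complete cell-killing and DMSO as no toxicity.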
# TDP1 cell noCPT: qHTS for Inhibitors of human tyrosyl-DNA phosphodiesterase 1 (TDP1): qHTS in cells in absence of CPT; DT40 Tdp1-/- hTDP1 cells, no CPT, ATP luminescence, 48 h; Potency, µM (top dose mostly 46.2 µM), actives largely listed as inhibitors; 15% of 420,000 active; AID 686978, 2013; further: nearly all actives have a fitted effect of over 55% in size
#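 Camptothecin absent (DMSO only). Human TDP1-complemented DT40 knockout cells, 400 cells/well, 37 °C for minimum 48 hr; ATP measured via CellTiter-Glo, 30 min dark incubation, luminescence.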
# TGFb inhibitor: TGF-b pathway inhibition. HepG2 CAGA-GFP TGF-b/SMAD3 reporter, GFP fluorescence, 18 h; TGF-beta stimulated, 500 pg/mL final. Potency, µM (highest dose often 46.1 µM), usual class: inhibitors. 1.2% of 410,000 active; further: nearly all actives have a fitted effect of over 65% in size
#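 Per well, imaged GFP fluorescence of HEPG2 CAGA-GFP cells gives the signal; cells get compound, then TGF-beta (500 pg/mL final), 18 h at 37 degrees C; %Activity versus -TGF-beta and +DMSO controls.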
# DT40 TDP1 CPT: DT40-hTDP1 cell growth loss with CPT; chicken DT40 Tdp1-/-;hTDP1 cells + 20 nM CPT, ATP luminescence, 48 h; Potency, µM (top dose mostly 46.2 µM), hits mostly inhibitors; 12% of 420,000 active; AID 686979; further: nearly all actives have a fitted effect of over 55% in size
#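 Cell growth measured by CellTiter-Glo luminescence after a minimum 48 h, 37 C compound exposure with 20 nM CPT in Tdp1-knockout DT40 cells stably expressing hTDP1, seeded 400/well; qHTS titration format.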
# Numbers stand for hits; . = inactive; ? = inconclusive; / = no result given. Sampled rows, rich in hits. Any-hit rate of the full collection: about 19%. Unless noted, the call rests on the fitted dose curve; in most records, active means well fitted curve in the direction sought with a large enough effect; inconclusive means small, poorly fitted or top-dose-only effect, or another doubt; inactive means no such curve, though single readings can be large; an effect the other way counts as inactive or inconclusive.
SMILES,S-ASM inh,IL-1B inflam inh,HepG2 tox,TDP1 cell noCPT,TGFb inhibitor,DT40 TDP1 CPT
O=S(=O)(c1ccccc1)N1CCC2(CCCN(Cc3nccs3)C2)CC1,/,/,/,?,/,.
O=C(COc1ccccc1F)NCc1ccc(-n2cccc2)cc1,.,.,.,?,?,.
C[C@@H]1CC[C@@]2(OC1)O[C@H]1C[C@H]3[C@@H]4CC[C@H]5C[C@@H](O)CC[C@]5(C)[C@H]4CC(=O)[C@]3(C)[C@H]1[C@@H]2C,/,/,/,.,/,.
COc1ccc(CCCc2nnc(SCC(=O)Nc3cccc(F)c3C)o2)cc1,/,/,.,.,.,.
Cc1cc2cc3c(cc2nc1SCc1ccc(C(=O)O)cc1)OCCO3,.,.,.,.,.,.
COc1ccc(CCNC(=O)Cn2c(=O)c3cccn3c3ccccc32)cc1OC,/,/,.,23.1µM,.,?
Cc1noc2ncnc(N3CCN(c4ccccc4F)CC3)c12,/,/,.,23µM,.,21µM
Cc1cccc(CC(=O)Nc2cccnc2)c1,.,.,.,?,.,.
CCCCNc1ccc(-c2nc(-c3ccccc3)no2)cc1[N+](=O)[O-],/,/,.,.,.,.
O=C(NCc1nc2ccccc2[nH]1)c1ccccc1F,.,.,.,.,.,.
CCN(Cc1nc(-c2ccccc2)no1)C(=O)COc1cccc(OC)c1,.,.,.,.,.,.
CCn1nc(C)c(/C=N/NC(=O)CSc2ccccn2)c1C,.,.,4.47µM,?,.,.
COc1cccc(CNC(=O)CNS(=O)(=O)c2ccc3nc(C)sc3c2)c1,/,/,.,14.6µM,/,?
CCc1nc2ccc(C(=O)N3CCN(CC)CC3)cc2nc1CC,.,.,.,.,.,.
CCOc1ccc(/C(O)=C2/C(=O)C(=O)N(CCCN3CCOCC3)C2c2ccc(F)cc2)cc1C (stereo unspecified),.,.,.,.,.,.
COc1cccc(C(O)c2nc(-c3cccc(C#N)c3)cs2)c1 (stereo unspecified),/,.,.,?,.,?
O=S(=O)(Nc1ccc2c(c1)OCO2)c1ccc(F)c(F)c1,.,.,.,.,.,.
O=C(C=Cc1ccc(Cl)s1)c1ccc(Cl)s1,.,-51,.,?,.,?
O=C(Nc1nc(-c2ccc(Br)cc2)ns1)c1ccc(F)cc1,/,/,.,18.4µM,.,?
C/C(=N/NC(=O)c1ccc(-c2ccccc2)cc1)c1cccc(O)c1,.,?,.,.,.,.
CN(C(=O)c1cc2c(cc1Br)OCO2)c1cccc2ccccc12,/,.,.,20.6µM,.,?
COc1cc2c(cc1OC)CN(C(=O)CNS(=O)(=O)c1ccc(C)c(C)c1)CC2,.,.,.,.,.,.
Cc1nn(-c2ccccc2)c(N)c1Sc1ccc([N+](=O)[O-])cc1,.,?,.,14.6µM,?,?
O=C(c1cccs1)N1CCCc2cc(NS(=O)(=O)c3ccc(F)cc3)ccc21,/,/,.,.,?,21µM
CC(C)Sc1nc(NCc2ccco2)c2c3c(sc2n1)COC(C)(C)C3,.,.,.,15µM,.,26µM
SMILES,S-ASM inh,IL-1B inflam inh,HepG2 tox,TDP1 cell noCPT,TGFb inhibitor,DT40 TDP1 CPT
COc1ccc(C2CC(=O)Nc3c2c(=O)n(C)c2nc4ccccc4n32)cc1 (stereo unspecified),/,/,.,/,.,/
Cc1ccc(S(=O)(=O)N2CCCN(C(=O)OC(C)(C)C)CC2)cc1,.,.,.,?,.,.
CC(C)[C@H](NC(=O)c1ccccc1Cl)C(=O)Nc1nc(-c2ccccn2)cs1,.,.,.,5.8µM,.,5.8µM
CCC(=O)c1c[nH]c(C(=O)NCc2ccccc2OC)c1,.,.,.,.,.,?
N#Cc1cccnc1N1CCN(C(=O)c2[nH]c(C(F)(F)F)nc2-c2ccccc2)CC1,/,.,.,.,.,.
Cc1cccc(N2CCN(C(=O)c3ccc4c(c3)N(Cc3cccc(Cl)c3)C(=O)c3ccccc3S4(=O)=O)CC2)c1C,/,/,.,.,.,.
O=C1NC(c2ccccc2)Nc2c1sc(=S)n2-c1ccccc1 (stereo unspecified),.,.,.,6.51µM,.,.
Cc1ccc(CC(=O)c2ccc(Cl)cc2)cc1,.,.,.,.,.,.
CC1CCN(c2nc3c(c(=O)n(C)c(=O)n3C)n2CCSc2nc3ccccc3s2)CC1,.,.,.,21µM,.,10µM
CCn1cc(C(=O)OCC(=O)Nc2cccc(Cl)c2C)c(=O)c2ccc(C)nc21,/,/,.,.,.,.
COc1ccc(S(=O)(=O)N(CC(=O)NCc2ccncc2)c2ccc(C)cc2)cc1Br,.,.,.,.,.,.
COc1ccc(C(=O)O)cc1NC(=S)NC(=O)/C=C/c1ccc(C(C)C)cc1,.,-66.0,.,.,.,.
CC(=O)c1c(-c2ccccc2)[nH]c2ccccc12,.,.,.,13µM,.,13µM
Cc1noc(C)c1COc1ccccc1C(=O)N1CCN(c2cccc(C(F)(F)F)c2)CC1,.,.,.,4.6µM,.,5.2µM
C=CCc1cc(Cl)ccc1OCCOCCNC(C)(C)C,.,.,.,?,.,?
COC(=O)c1ccc(OC(=O)CS(=O)c2ccccc2[N+](=O)[O-])cc1 (stereo unspecified),.,.,.,26µM,.,?
CCOc1ccc(NC(=O)NC(C)c2c(-n3cccc3)sc3c2CCN(CC)C3)cc1 (stereo unspecified),/,/,.,18µM,?,21µM
Cc1ccc(S(=O)(=O)Nc2ccccc2CNc2cccc(C)n2)cc1,.,.,.,16µM,.,?
Cc1nccc2[nH]c(=O)c(C(=O)NC3CCCCC3C)cc12 (stereo unspecified),.,.,.,16.4µM,.,?
Cc1nc(C)c(C(=O)O)c(-c2cccs2)c1C(=O)O,.,.,.,.,.,.
Fc1cccc(CCN2C(=S)NC[C@@H]2Cc2ccccc2)c1,.,.,.,?,?,21µM
COc1ccc(C(=O)c2c(C)c3ccccc3n2CC(O)CNC(C)C)cc1 (stereo unspecified),.,?,.,23µM,?,?

# Bioassay records from PubChem BioAssay.
